We go through 40 compounds from PubChem BioAssay (EPA / NIEHS).

Records with an inconclusive call do not appear. Active and inactive are the calls of the source. How the source made its calls: active means hit-call score of the fitted dose curve at least 0.9, where 1 is the maximum; inconclusive means response in the unintended direction; inactive means score below 0.9.

This assay in a line: Tanguay_ZF_120hpf_TRUN_legacy: (Legacy) Oregon State University Tanguay Lab 120 Hour Post-fertilization zebrafish Assay for Truncated Body (AID 2283655). The protocol: Tanguay_ZF_120hpf_legacy is a whole embryo, multiplexed endpoint assay using zebrafish larvae exposed for 120 hours post fertilization on a 96-well plate.Tanguay_ZF_120hpf_TRUN_legacy is one of one assay component(s) measured or calculated from the Tanguay_ZF_120hpf_legacy assay. It is designed to make measurements of zebrafish development as detected with brightfield microscopy of developing zebrafish embryos.Data from the assay component Tanguay_ZF_120hpf_TRUN_legacy was analyzed into 1 assay endpoints. This assay endpoint, Tanguay_ZF_120hpf_TRUN_legacy, was analyzed in the positive analysis fitting direction relative to DMSO as the negative control and baseline of activity. Using a type of morphology reporter, gain-of-signal activity can be used to understand changes in developmentals as they relate to the whole embryo. To generalize the intended target to other relatable targets, this assay endpoint is annotated to the zebrafish development intended target family, where the subfamily is embryonic morphogenesis.
Zebrafish husbandry: Tropical 5D wild-type adult zebrafish were housed in at an approximate density of 1000 per 100 gallon tank at the Sinnhuber Aquatic Research Laboratory, Oregon State University, Corvallis, OR. Each tank was kept at standard laboratory conditions of 28C on a 14-h light/10-h dark photoperiod in fish water consisting of reverse osmosis water supplemented with a commercially available salt (Instant Ocean). Spawning funnels were placed into the tanks the night prior, and embryos were collected and staged. To increase bioavailability, the chorion was enzymatically removed using pronase (63.6mg/ml, >/= 3.5U/mg, Sigma-Aldrich: P5147) at 4 hours post fertilization (hpf) using a custom automated dechorionator.Chemical exposures: Six hpf dechorionated embryos were placed 1 embryo per well in a 96-well plate prefilled with 90 ul of EM using automated embryo placement systems (AEPS). Ten microliters of each row of dilution plate 2 was added to 2 exposure plates. The final DMSO concentration used was 0.64% (vol/vol). Thirty-two embryos were also exposed to 5uM trimethyltin chloride (positive control). Plates were sealed to prevent evaporation and foil covered to reduce light exposure and kept in a 28C incubator. Embryos were statically exposed until 120 hpf. At 24 hpf, embryos were assessed for photomotor response using a custom photomotor response analysis tool (PRAT) and for developmental toxicity endpoints (MO24: mortality at 24 hpf, DP: developmental progression, SM: spontaneous movement, and NC: notochord distortion). At 120 hpf, locomotor activity was measured using Viewpoint Zebralab and assessed for 18 endpoints. Zebrafish acquisition and analysis program (ZAAP), a custom program designed to inventory, acquire, and manage zebrafish data, was used to collect developmental endpoints as either present or absent (i.e., binary responses were recorded). If mortality occurred for an embryo (at either 24 or 120 hpf), the non-mortality endpoints were not measured.
Turning to `CCCCCCCCCCCCCCO`, the outcome was inactive. For the compound `O=c1[nH]cnc2c1ncn2[C@H]1CC[C@@H](CO)O1`, the outcome was inactive.

On to `NC(=O)NN=Cc1ccc([N+](=O)[O-])o1`, for which the compound was called inactive. With `CCOC(N)=O`, the compound was classed as inactive. With `OC[C@H]1O[C@@H]2O[C@H]3[C@H](O)[C@@H](O)[C@@H](O[C@H]4[C@H](O)[C@@H](O)[C@@H](O[C@H]5[C@H](O)[C@@H](O)[C@@H](O[C@H]6[C@H](O)[C@@H](O)[C@@H](O[C@H]7[C@H](O)[C@@H](O)[C@@H](O[C@H]1[C@H](O)[C@H]2O)O[C@@H]7CO)O[C@@H]6CO)O[C@@H]5CO)O[C@@H]4CO)O[C@@H]3CO`, the compound was called inactive.

As for `CC(C)CCCCCCOC(=O)C1CCCCC1C(=O)OCCCCCCC(C)C` (stereo not given), the result was inactive. Consider `CCCCCCCCN(C)C`, for which the result was inactive. The same measure for `Cn1c(=O)c2[nH]cnc2n(C)c1=O`: “inactive”; for `NC(=O)N(O)[C@@H]1COc2cc(OCc3ccccc3)ccc21`: “inactive”; for `CCc1ccc(O)c(C(C)(C)C)c1`: “inactive”. As to `CCCCC(CC)C(=O)OCCOCCOCCOC(=O)C(CC)CCCC` (stereo not given), the call was inactive. The same measure for `OCc1ccccc1`: “inactive”. The same measure for `OC(CCl)CCl`: “inactive”; for `C[C@@H](Oc1ccc(CNC(=O)c2cccnc2Oc2ccc3c(c2)OCO3)c(F)c1)C(=O)O`: “inactive”; for `CCCCN1C(=O)[C@@H]([C@H](O)C2CCCCC2)NC(=O)C12CCN(Cc1ccc(Oc3ccc(C(=O)O)cc3)cc1)CC2`: “inactive”. In the case of `C=CCc1cc(S(=O)(=O)c2ccc(O)c(CC=C)c2)ccc1O` it was “inactive”; in that of `C=CN1CCCC1=O`, “inactive”. As to `Cc1ccc(S(=O)(=O)NC(=O)NN2CCCCCC2)cc1`, the call was inactive.

With `CCn1nc(C)c2c1C(=O)NCC(c1ccc(O)cc1)=N2`, the call was inactive. The same measure for `OCC(CO)(CO)CO`: “inactive”; for `O=C(O)c1cccc(C[C@@H]2COc3ccc(OCc4nc5cc(F)ccc5s4)cc3[C@@H]2O)c1`: “inactive”; for `O=C(O)c1ccc2c(c1)nc(C(=O)NC1CCN(C3CC3)CC1)n2Cc1cc(-c2ccc(Cl)s2)on1`: “inactive”. As to `Cc1nccn1-c1ccc(Sc2cccc(C3(C(N)=O)CCOCC3)c2)cc1`, the result was inactive.

For `OC[C@H]1O[C@@](CO)(O[C@H]2O[C@H](CO)[C@@H](O)[C@H](O)[C@H]2O)[C@@H](O)[C@@H]1O`, the call was inactive.

Take `COCc1nnc(-c2ccc[n+]([O-])c2)n1-c1c(Cl)c(Cl)cc2[nH]c(=O)c(=O)[nH]c12`: the result was inactive. The same measure for `CC1(C)C(=O)N(Cl)C(=O)N1Cl`: “inactive”; for `NC(=O)N1c2ccccc2C=Cc2ccccc21`: “inactive”; for `O=C1CN(N=Cc2ccc([N+](=O)[O-])o2)C(=O)N1`: “inactive”. For `c1ccc2ncccc2c1`, the call was inactive. The same measure for `CC(C)c1nnc2ccc(-c3ocnc3-c3cc(F)ccc3F)cn12`: “inactive”; for `CCCCCOC(C)=O`: “inactive”. With `CCCCOC(=O)c1ccccc1`, the result was inactive.

In the case of `C[C@]12C=CC(=O)C=C1CC[C@H]1[C@@H]3C[C@@H](O)[C@](O)(C(=O)CO)[C@@]3(C)C[C@H](O)[C@@]12F`, the outcome was inactive.

For the compound `c1ccc2c(c1)-c1cccc3c1c-2cc1ccccc13`, the compound was classed as inactive. The same measure for `COS(C)(=O)=O`: “inactive”; for `CC(=O)c1ccccc1`: “inactive”.

For the compound `NC(N)=O`, the call was inactive.

As to `CCOc1ccc2[nH]cc(C(=O)NCc3ccccc3)c(=O)c2n1`, the result was inactive. In the case of `OCCOCCOCCO` it was “inactive”; in that of `CCCCCCCCCCCCCCCCOS(=O)(=O)O`, “inactive”.
